An excerpt weighted towards active compounds, which were near 0.86% of everything screened.
TLR4 MyD88 comp = blocks binding of human TLR4 to MyD88. O00206+Q99836. HeLa CL3-4 TLR4/MyD88 BLA complementation, FRET ratio. 200,000 tested, 0.18% active. inhibition, % at 8.4 µM; in the data active = inhibition above about 25%;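 also: 0% = vehicle and 100% = reference inhibitor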
Target sequence (O00206 whole entry, looked up): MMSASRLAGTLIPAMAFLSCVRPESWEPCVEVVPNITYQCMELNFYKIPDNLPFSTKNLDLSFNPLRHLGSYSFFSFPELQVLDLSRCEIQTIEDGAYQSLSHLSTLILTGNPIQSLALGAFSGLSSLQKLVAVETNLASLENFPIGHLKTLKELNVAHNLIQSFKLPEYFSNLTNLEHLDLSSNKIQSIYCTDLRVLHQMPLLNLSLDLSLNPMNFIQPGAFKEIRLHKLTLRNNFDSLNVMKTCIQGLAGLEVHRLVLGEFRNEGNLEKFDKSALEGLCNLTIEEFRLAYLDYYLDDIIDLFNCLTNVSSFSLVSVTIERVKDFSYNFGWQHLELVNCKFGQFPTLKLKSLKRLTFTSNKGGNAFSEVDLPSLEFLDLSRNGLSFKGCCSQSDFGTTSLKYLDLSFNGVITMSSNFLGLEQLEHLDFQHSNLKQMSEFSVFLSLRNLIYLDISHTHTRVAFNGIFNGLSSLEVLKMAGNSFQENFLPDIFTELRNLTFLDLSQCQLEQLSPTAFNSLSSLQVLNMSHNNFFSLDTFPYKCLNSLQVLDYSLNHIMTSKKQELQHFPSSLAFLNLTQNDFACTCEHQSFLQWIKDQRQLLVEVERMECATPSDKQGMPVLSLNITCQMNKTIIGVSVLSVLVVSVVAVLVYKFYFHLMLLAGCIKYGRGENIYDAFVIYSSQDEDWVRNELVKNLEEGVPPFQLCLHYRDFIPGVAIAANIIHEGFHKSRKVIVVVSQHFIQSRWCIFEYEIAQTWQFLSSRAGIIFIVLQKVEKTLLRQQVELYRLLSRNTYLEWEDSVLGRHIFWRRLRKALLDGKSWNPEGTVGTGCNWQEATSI
Target sequence (Q99836 whole entry, looked up): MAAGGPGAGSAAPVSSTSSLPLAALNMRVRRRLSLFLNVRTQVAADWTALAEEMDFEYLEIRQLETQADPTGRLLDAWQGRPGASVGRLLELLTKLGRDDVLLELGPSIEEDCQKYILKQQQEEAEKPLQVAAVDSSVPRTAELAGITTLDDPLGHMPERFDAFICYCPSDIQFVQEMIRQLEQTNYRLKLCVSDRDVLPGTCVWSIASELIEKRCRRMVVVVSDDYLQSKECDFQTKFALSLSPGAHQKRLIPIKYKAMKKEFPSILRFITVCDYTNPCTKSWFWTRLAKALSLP
IDE act = boosts human insulin-degrading enzyme activity in HEK cells; P14735; FAbeta-B cleavage, fluorescence polarization; 0% vehicle, 100% cell-free pure enzyme wells; activation, % at 5.96 µM; 340,000 tested, 0.073% active;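 active = activation above the mean of all tested compounds plus 3 SD, set per screening campaign, cut at about 17% in these data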
IDE cell inh = inhibitors of human insulin-degrading enzyme in cells; P14735; HEK cells, FAbetaB cleavage, fluorescence polarization; inhibition, % at 5.59 µM; 320,000 tested, 0.41% active;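 active = percent inhibition above the average of all tested compounds plus 3 SD, set per screening campaign, cut at about 16% in these data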;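 also: IDE supplied by intact live HEK cells; FP after avidin binding of uncleaved biotin substrate so inhibition keeps polarization high; 0% = DMSO wells and 100% = 60 µM reference IDE inhibitor Ii1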
NOD2 RIPK2 PPI = NOD2-RIPK2 protein interaction inhibition. O43353. CHO BLA complementation NOD2-RIPK2, CCF4 ratio. inhibition, % at 4.98 µM. 360,000 tested, 0.38% active. AID 624267; in the data active = inhibition above about 21%;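 also: 0% = vehicle only and 100% = reference blocker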
TLR9-MyD88 inh = TLR9-MyD88 interaction inhibition | CHO BLA complementation TLR9-MyD88, CCF4 FRET ratio | inhibition, % at 4.98 µM | 340,000 tested, 0.21% active;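 active = inhibition above the mean over all tested compounds plus 3 SD, cut at about 21% in these data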;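 also: 0% = DMSO only wells and 100% = clavulanate BLA inhibitor control wells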
TLR9-MyD88 cf = TLR9-MyD88 interaction inhibition, confirmation | 680 tested, 51% active | AID 540250 | CHO TLR9/MyD88 BLA complementation, CCF4 FRET ratio | inhibition, % at 4.98 µM | shares compounds with TLR9-MyD88 inh;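 active = mean inhibition across three repeats above about 21% taken from the earlier screen, limit read from the data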;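 also: blue over green emission ratio reports constitutive TLR9 MyD88 association via BLA complementation; 0% = DMSO vehicle wells and 100% = clavulanate BLA inhibitor wells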
BLA counter = counter-screen for TLR9-MyD88 inhibitors: non-selective beta-lactamase inhibitors; inhibition, % at 4.98 µM; shares compounds with TLR9-MyD88 inh; 680 tested, 7% active; CHO-BLA cells, CCF4 FRET ratio, BLA reporter;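 active = mean inhibition above a 50% cutoff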;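 also: counterscreen of TLR9-MyD88 hits on CMV-driven BLA in CHO-K1 cells; 0% = DMSO alone and 100% = clavulanate blocking BLA; higher means less blue over green ratio so more BLA blockade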
TLR9 CHO tox = CHO cell toxicity counter-screen for TLR9-MyD88 inhibitors. TLR9-MyD88 CHO cells cytotoxicity, luminescence. inhibition, % at 4.98 µM. 680 tested, 39% active. shares compounds with TLR9-MyD88 inh. AID 588336; in the data active = inhibition above about 11%
Starred values were filed as active, the others as inactive; / = no result given.

SMILES	TLR4 MyD88 comp	IDE act	IDE cell inh	NOD2 RIPK2 PPI	TLR9-MyD88 inh	TLR9-MyD88 cf	BLA counter	TLR9 CHO tox
CC(C)N(CCC(=O)c1ccc2ccccc2c1)Cc1ccccc1	/	-1	-2	6	21*	-3	-1	49*
O=C(Nc1ccc(Br)cc1F)c1ccc2nsnc2c1	/	1	-1	-2	8	/	/	/
CCCCS(=O)(=O)/C=C\C=C/S(=O)(=O)CCCC	13	-10	-1	91*	34*	37*	35	100*
CC(=N/O)/C(C)=N\NC(=O)c1ccccn1	7	1	-6	6	53*	4	5	6
O=C(NCCN1C(=O)S/C(=C\c2ccc(Cl)c(Cl)c2)C1=O)c1cnccn1	5	1	-1	-1	-4	/	/	/
CCn1c(=O)c([N+](=O)[O-])c(NCCN(C)C)c2ccccc21	3	4	6	-7	-2	/	/	/
O=C(COC(=O)/C=C/c1ccc(Cl)cc1)Nc1ccc2[nH]c(=O)[nH]c2c1	/	13	1	2	23*	9	5	13*
O=C(NCc1ccco1)c1cccc2c1C(=O)c1ccc(/C=C/c3ccccc3)cc1S2(=O)=O	/	-6	8	5	30*	47*	52*	12*
COc1ncnc2c1sc1nc(-c3ccccc3)c3c(c12)CCCC3	-4	5	-2	3	7	/	/	/
CN(C)c1nc(C(=O)O)nc(N2CCOCC2)n1	/	1	-5	1	-7	/	/	/
Cc1ccc(-c2cc(-c3ccco3)c3c(N)c(C(=O)NN)oc3n2)cc1	/	-1	-2	13	12	/	/	/
CC(OC(=O)/C(C#N)=C/c1ccc(N(C)C)cc1)C(=O)NCc1ccco1 (stereo not drawn)	/	-4	4	4	24*	8	9	-4
Cc1ccc(NC(=O)COC(=O)c2cccnc2Cl)cc1S(=O)(=O)N1CCCCC1	-4	0	-6	11	-7	/	/	/
Cc1ccc(S(=O)(=O)c2ccc([N+](=O)[O-])o2)cc1	/	-6	/	93*	44*	51*	19	99*
Cn1c(O)c(/C=N/NC(=O)c2cc3ccccc3cc2O)c2ccccc21	/	-12	8	17	31*	23*	16	25*
COC1C=CC=C(C)C(=O)NC2=CC(=O)C(N)=C(CC(C)CC(OC)C(O)C(C)C=C(C)C1OC(N)=O)C2=O (stereo not drawn)	/	3	/	13	24*	2	-4	85*
O=c1c2ccccc2sn1-c1ccccc1F	/	/	/	-7	-2	/	/	/
Cc1ccsc1C(=O)OCC(=O)NC1CCCCC1	/	/	/	-9	21*	-5	-5	0
N#Cc1ccc2c(=O)n(-c3ccccc3)sc2c1	/	/	/	0	39*	18	-3	96*
CCOC(=O)CNc1c(-c2ccc(F)cc2)nc2cnccn12	14	3	9	16	24*	8	7	-2
Cc1cc(C)c(NC(=O)C2CCCN(S(=O)(=O)c3c(C)noc3/C=C/N(C)C)C2)c(C)c1 (stereo not drawn)	/	-1	1	-7	5	/	/	/
C[C@H](NC(=O)c1ccccc1)C(=O)N1CCN(Cc2ccc3c(c2)OCO3)CC1	/	4	-4	-4	-11	/	/	/
OCCN1CCN(CC(O)COc2ccc(C34CC5CC(CC(C5)C3)C4)cc2)CC1 (stereo not drawn)	-4	3	0	5	22*	5	5	40*
CCOC(=O)N1CCC(NC(=O)c2cc(C(=O)NCC(OC)OC)ccc2CO)CC1	8	0	8	-5	1	/	/	/
COc1cccc(-n2c(C)nnc2SCC#N)c1	-10	-6	8	-2	-9	/	/	/
SMILES	TLR4 MyD88 comp	IDE act	IDE cell inh	NOD2 RIPK2 PPI	TLR9-MyD88 inh	TLR9-MyD88 cf	BLA counter	TLR9 CHO tox
COc1ccc(C(=O)/C=C2/C(=O)Nc3ccccc32)cc1OC	/	3	10	10	5	/	/	/
Cc1ccc(NC(=O)c2cc(N3C(=O)C=CC3=O)ccc2N2CCOCC2)cc1Cl	1	-41	3	-1	32*	55*	18	97*
CC(C(=O)c1ccc(Br)cc1)[n+]1cccc(NC(=O)c2ccccc2)c1 (stereo not drawn)	18	5	-1	-7	6	/	/	/
CCOC(=O)c1nn(-c2cccc(OC)c2)c2nc(CC)c(C#N)c(=O)n12	-3	-3	3	-4	2	/	/	/
CC(C)OC(=O)/C(C#N)=C\c1cccnc1	2	5	3	-3	0	/	/	/
Cc1ccc(S(=O)(=O)N(C)c2cc(S(=O)(=O)Nc3ccncc3)c(C)cc2C)cc1	0	3	1	13	29*	3	9	0
Cc1nn(C)c(C(=O)N2CCN(C(=O)c3ccco3)CC2)c1Br	-4	6	-4	-10	1	/	/	/
COc1ccccc1C=NN=Cc1ccccc1O	/	0	/	0	-11	/	/	/
O=c1c2ccccc2sn1-c1cccc(Cl)c1	/	/	/	1	11	/	/	/
O=[N+]([O-])c1cccc(C2CC(c3ccccc3)=NN2c2ccccc2)c1 (stereo not drawn)	/	5	4	4	7	/	/	/
CC[C@@H](C)[C@H](NC(=O)CNC(=O)Cc1c(C)c2c(cc(C)c3c(C)coc32)oc1=O)C(=O)O	/	-2	-2	11	-1	/	/	/
O=CN1CCN(C(=O)c2ccccc2Cl)CC1	-2	-2	0	-5	44*	-5	-5	-2
NNC(=O)c1oc2nc(-c3cccs3)cc(-c3ccco3)c2c1N	/	-11	4	4	22*	12	14	-2
O=C1Cc2ccccc2C(=O)N1c1ccccc1	/	-2	6	-7	31*	42*	46	6
COC(=O)[C@]12CCCCC=C1N(Cc1cccc3ccccc13)C(=O)[C@H](CC(=O)N1CCC(c3ccccc3)CC1)C2	/	/	/	-5	/	/	/	/
O=C(CN1C(=O)C2C3C=CC(C3)C2C1=O)N1CCc2ccccc2C1 (stereo not drawn)	-3	1	3	-4	0	/	/	/
COc1ccccc1C1C=C(c2ccc(C)cc2)Nc2nnnn21 (stereo not drawn)	-9	3	1	13	22*	2	2	8
COc1ccc(S(=O)(=O)N2CCCCC2)cc1NC(=O)c1ccc([N+](=O)[O-])o1	9	-2	3	10	22*	3	6	22*
C[n+]1ccccc1/C=C1\Sc2ccccc2N1CCO	/	1	6	4	5	/	/	/
COc1ccc(-c2cc(C(=O)NN3CCOCC3)c3ccccc3n2)cc1OC	/	1	/	-14	12	/	/	/
CN(C)C(CNC(=O)c1ccc(NS(=O)(=O)c2cccc([N+](=O)[O-])c2)cc1)c1ccco1 (stereo not drawn)	/	2	-1	-10	13	/	/	/
CC(C)(C)c1cc(NC(=O)c2c(F)cccc2Cl)n(-c2ccccc2)n1	/	1	-1	1	23*	3	4	1
